These results are taken from PubChem BioAssay.

Assay [1] concerns Plasmodium falciparum Sir2 (PF13_0152, Sir2A). In words: Plasmodium falciparum Sir2A binding compounds – biochemical, small-molecule microarray, 635 nm fluorescence, primary screen (AID 1098).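 Further: score merges spot fluorescence intensity with its signal-to-noise ratio.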 The conditions noted are these: fluorescence 635 nm, higher = more signal.
Assay [2] can be described thus: probe aDKK1 binding to arrayed compounds – biochemical, biotinylated probe, 635/667 nm fluorescence, primary screen (AID 1099).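 Further: score merges 667nm spot fluorescence with signal to noise across triplicate slides.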 The following applies: small-molecule microarray, higher = more signal.
Assay [3] can be described thus: probe aCHRDL2 binding to arrayed compounds – biochemical, biotinylated probe, 635/667 nm fluorescence, primary screen (AID 1100). The conditions noted are these: small-molecule microarray, higher = more signal.
Assay [4] in a line: change in splice reporter luminescence, either direction, cell-based, HEK293, spliceosome inhibition project, primary screen (AID 1101).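 Further: HEK293 cells carrying a splicing-competent luciferase reporter gene; test concentration not given here.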 The conditions noted are these: HEK293 splicing luciferase reporter, 24 h, higher = more signal, called active from +8 up or from −8 down.
In assay [5] the target is Fibroblast growth factor 10 (Homo sapiens) (UniProt O15520). In words: compounds binding fibroblast growth factor 10 – biochemical, small-molecule microarray, 635 nm fluorescence, primary screen (AID 1102). The conditions noted are these: FGF10 binding, fluorescence 635 nm, higher = more signal.
The subject of assay [6] is glycogen synthase kinase-3 (GSK3A per assay name; protocol says GSK3B). Kind of assay: compounds binding glycogen synthase kinase-3 – biochemical, small-molecule microarray, 635 nm fluorescence, GSK3A, primary screen (AID 1103). Further: the record names both GSK3A and GSK3B. The following applies: fluorescence 635 nm, higher = more signal.
For assay [7], the target named is Epidermal growth factor receptor (Homo sapiens) (UniProt P00533). Kind of assay: compounds binding epidermal growth factor receptor – biochemical, small-molecule microarray, 635 nm fluorescence, primary screen (AID 1104).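 Further: score merges 667 nm emission intensity with spot signal to noise over triplicate slides.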 The following applies: EGFR binding, higher = more signal.
Assay [8] deals with Follistatin-related protein 3 (Homo sapiens) (UniProt O95633). In words: compounds binding follistatin-related protein 3 – biochemical, small-molecule microarray, 635 nm fluorescence, primary screen (AID 1105).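 Further: score merges emission near 667 nm and signal to noise per printed spot across three slides.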 The conditions noted are these: FSTL3 binding, higher = more signal.
Assay [9] addresses Dickkopf-related protein 1 (Homo sapiens) (UniProt O94907). In words: small molecules binding DKK1 protein – biochemical, small-molecule microarray, 635 nm fluorescence scan, primary screen (AID 1106).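 Further: score merges emission near 667 nm with signal to noise over three replicate slides.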 The conditions noted are these: higher = more signal.
Assay [10] deals with Inhibin beta A chain (activin A). Kind of assay: small molecules binding activin A – biochemical, small-molecule microarray, 635 nm fluorescence scan, primary screen (AID 1107).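 Further: mouse activin A protein probed at 4.33 µg/mL on printed slides; score merges bound-protein fluorescence near 667 nm with spot signal-to-noise.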 The conditions noted are these: INHBA, higher = more signal.
For assay [11], the system named is Human papillomavirus type 1a protein E7 (residues 44-93). In words: small molecules binding HPV E7 44-93 – biochemical, small-molecule microarray, residues 44-93, 635 nm fluorescence, primary screen (AID 1108).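 Further: E7 fragment applied at 1 µg/mL in TBST for 1 h at 4 C; score combines spot fluorescence with its signal to noise ratio.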 The conditions noted are these: fluorescence 635 nm, higher = more signal.
Assay [12] in a line: hepatitis C replication reporter changes, two-sided – Huh7 cells, luciferase reporter, HCV replication inhibitor project, primary screen (AID 1109).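 Further: huh7 hepatoma cells harbouring a luciferase neomycin HCV replicon reporter; luciferase luminescence as measure of HCV replicon replication; test concentration not given here.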 The following applies: Huh7 HCV replicon luciferase reporter, 48 h; higher = more signal.
Assay [13] concerns the target Left-right determination factor 2 (Homo sapiens) (UniProt O00292). In words: small molecules binding LEFTY2 protein – biochemical, small-molecule microarray, 635 nm fluorescence scan, primary screen (AID 1110). The conditions noted are these: higher = more signal.
Assay [14] addresses Calmodulin-1 (Homo sapiens) (UniProt P0DP23). Kind of assay: small molecules binding calmodulin-1 with EGTA – biochemical, small-molecule microarray, Cy5-labelled CALM1, profiling panel (AID 1111).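 Further: labelled calmodulin applied in Tris saline Tween buffer holding calcium plus EGTA and DTT.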 The conditions noted are these: Cy5-CALM1 binding fluorescence, higher = more signal.
Assay [15] shares this target. In words: small molecules binding Ca-loaded calmodulin-1 – biochemical, small-molecule microarray, Cy5-labelled CALM1, plus calcium, artefact control for SMM control-protein annotation, profiling panel (AID 1112).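 Further: score merges spot fluorescence with signal to noise from triplicate slides.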 The following applies: Cy5-CALM1 binding fluorescence, higher = more signal.
Assay [16] in a line: probe aWnt5a binding to arrayed compounds – biochemical, biotinylated probe, 635/667 nm fluorescence, primary screen (AID 1113).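 Further: score merges 667 nm fluorescence intensity with signal-to-noise per printed feature.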 The conditions noted are these: small-molecule microarray, higher = more signal.
Assay [17] can be described thus: probe aShh binding to arrayed compounds – biochemical, biotinylated probe, 635/667 nm fluorescence, primary screen (AID 1114).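 Further: probe is biotin-labelled aShh protein from a stem cell growth factor screen; measures binding of labelled protein to compounds printed on the slide; score merges feature fluorescence at 667 nm with signal-to-noise.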 The following applies: small-molecule microarray, higher = more signal.
The nature of assay [18]: probe aNog binding to arrayed compounds – biochemical, biotinylated probe, 635/667 nm fluorescence, primary screen (AID 1115).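 Further: probe is biotinylated aNog protein used at 0.15 µg/mL for 1 h at 4 C; z-score combines 667 nm fluorescence of each spot with its signal to noise.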 The conditions noted are these: small-molecule microarray, higher = more signal.
In assay [19] the target is Torsin-1A-interacting protein 1 (Homo sapiens) (UniProt Q5JTV8). In words: compound microarray binding of lysate hLAP1 – cell lysate, small-molecule microarray, COS7 lysate, 635/667 nm fluorescence, primary screen (AID 1116). The following applies: 635 nm fluorescence, higher = more signal.
In assay [20] the target is Alpha-bungarotoxin (Bungarus multicinctus) (UniProt P60615). Kind of assay: compounds binding labelled alpha-BTX control protein – biochemical, small-molecule microarray, Alexa647 label, 635/667 nm fluorescence, artefact control for SMM control protein annotation, profiling panel (AID 1117). The conditions noted are these: alpha-BTX-A647 binding fluorescence, higher = more signal.

The source made the active and inactive calls.

Sequence of Alpha-bungarotoxin (Bungarus multicinctus) (P60615 whole entry, looked up): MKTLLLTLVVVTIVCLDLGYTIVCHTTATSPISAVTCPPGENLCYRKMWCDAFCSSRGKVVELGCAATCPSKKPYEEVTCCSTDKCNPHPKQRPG
Sequence of Epidermal growth factor receptor (Homo sapiens) (P00533 whole entry, looked up): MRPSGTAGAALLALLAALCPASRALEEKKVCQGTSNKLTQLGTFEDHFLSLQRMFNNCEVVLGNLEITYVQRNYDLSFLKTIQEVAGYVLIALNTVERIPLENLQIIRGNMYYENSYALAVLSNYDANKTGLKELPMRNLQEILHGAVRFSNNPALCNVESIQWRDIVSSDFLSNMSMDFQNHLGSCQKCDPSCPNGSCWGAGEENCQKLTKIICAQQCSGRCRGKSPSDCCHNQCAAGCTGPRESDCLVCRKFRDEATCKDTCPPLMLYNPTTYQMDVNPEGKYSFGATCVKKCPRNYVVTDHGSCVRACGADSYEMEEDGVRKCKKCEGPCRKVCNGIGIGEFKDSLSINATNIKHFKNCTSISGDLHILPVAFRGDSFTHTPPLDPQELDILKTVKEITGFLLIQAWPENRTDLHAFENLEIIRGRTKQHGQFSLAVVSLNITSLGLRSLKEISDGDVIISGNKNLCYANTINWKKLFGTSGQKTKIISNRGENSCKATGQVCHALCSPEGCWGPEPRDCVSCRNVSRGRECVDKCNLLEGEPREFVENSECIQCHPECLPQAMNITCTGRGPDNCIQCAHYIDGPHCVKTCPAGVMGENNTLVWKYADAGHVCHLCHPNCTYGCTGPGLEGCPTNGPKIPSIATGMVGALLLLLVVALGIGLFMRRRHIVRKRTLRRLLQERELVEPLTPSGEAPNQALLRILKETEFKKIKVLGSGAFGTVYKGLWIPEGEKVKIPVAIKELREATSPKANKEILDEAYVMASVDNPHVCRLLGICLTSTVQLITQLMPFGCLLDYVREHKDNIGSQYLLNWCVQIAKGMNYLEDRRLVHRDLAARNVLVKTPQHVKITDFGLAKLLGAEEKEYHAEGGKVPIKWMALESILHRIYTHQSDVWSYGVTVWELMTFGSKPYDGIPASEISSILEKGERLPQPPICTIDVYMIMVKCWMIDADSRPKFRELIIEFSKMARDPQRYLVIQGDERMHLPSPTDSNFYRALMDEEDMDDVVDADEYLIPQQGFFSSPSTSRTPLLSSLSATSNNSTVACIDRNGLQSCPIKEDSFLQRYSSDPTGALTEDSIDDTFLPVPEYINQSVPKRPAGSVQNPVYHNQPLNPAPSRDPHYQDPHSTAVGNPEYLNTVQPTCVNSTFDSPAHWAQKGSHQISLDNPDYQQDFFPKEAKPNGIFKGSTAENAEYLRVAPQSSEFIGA
Sequence of Left-right determination factor 2 (Homo sapiens) (O00292 whole entry, looked up): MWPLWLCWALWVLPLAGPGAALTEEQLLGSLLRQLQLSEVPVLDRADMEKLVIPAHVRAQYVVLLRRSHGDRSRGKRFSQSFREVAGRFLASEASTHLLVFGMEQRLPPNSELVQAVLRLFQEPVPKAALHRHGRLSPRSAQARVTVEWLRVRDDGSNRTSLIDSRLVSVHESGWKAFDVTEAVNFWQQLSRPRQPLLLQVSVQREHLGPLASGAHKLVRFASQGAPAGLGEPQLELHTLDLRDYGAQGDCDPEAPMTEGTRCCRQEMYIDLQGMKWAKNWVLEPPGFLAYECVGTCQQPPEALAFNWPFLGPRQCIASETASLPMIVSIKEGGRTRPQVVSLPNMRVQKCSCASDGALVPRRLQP
Sequence of Fibroblast growth factor 10 (Homo sapiens) (O15520 whole entry, looked up): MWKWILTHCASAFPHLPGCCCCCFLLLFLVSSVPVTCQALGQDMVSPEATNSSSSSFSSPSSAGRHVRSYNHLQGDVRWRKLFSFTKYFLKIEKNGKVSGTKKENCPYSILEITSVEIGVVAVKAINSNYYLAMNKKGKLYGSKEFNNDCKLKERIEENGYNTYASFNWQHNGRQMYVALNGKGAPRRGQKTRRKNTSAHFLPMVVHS
Sequence of Follistatin-related protein 3 (Homo sapiens) (O95633 whole entry, looked up): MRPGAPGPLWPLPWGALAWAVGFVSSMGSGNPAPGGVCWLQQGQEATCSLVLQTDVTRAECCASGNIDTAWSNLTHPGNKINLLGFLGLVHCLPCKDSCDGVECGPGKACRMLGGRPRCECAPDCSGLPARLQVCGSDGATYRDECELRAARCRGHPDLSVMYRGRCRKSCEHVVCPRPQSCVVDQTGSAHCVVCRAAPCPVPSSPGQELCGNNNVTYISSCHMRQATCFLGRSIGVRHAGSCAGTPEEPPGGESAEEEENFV
Sequence of Dickkopf-related protein 1 (Homo sapiens) (O94907 whole entry, looked up): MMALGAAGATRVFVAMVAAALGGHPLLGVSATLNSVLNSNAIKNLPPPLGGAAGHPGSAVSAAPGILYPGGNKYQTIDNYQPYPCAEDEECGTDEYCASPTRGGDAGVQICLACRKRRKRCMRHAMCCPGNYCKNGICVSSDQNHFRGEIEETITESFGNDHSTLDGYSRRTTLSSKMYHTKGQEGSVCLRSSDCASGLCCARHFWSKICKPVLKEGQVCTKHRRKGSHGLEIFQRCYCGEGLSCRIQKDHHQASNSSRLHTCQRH
Sequence of Torsin-1A-interacting protein 1 (Homo sapiens) (Q5JTV8 whole entry, looked up): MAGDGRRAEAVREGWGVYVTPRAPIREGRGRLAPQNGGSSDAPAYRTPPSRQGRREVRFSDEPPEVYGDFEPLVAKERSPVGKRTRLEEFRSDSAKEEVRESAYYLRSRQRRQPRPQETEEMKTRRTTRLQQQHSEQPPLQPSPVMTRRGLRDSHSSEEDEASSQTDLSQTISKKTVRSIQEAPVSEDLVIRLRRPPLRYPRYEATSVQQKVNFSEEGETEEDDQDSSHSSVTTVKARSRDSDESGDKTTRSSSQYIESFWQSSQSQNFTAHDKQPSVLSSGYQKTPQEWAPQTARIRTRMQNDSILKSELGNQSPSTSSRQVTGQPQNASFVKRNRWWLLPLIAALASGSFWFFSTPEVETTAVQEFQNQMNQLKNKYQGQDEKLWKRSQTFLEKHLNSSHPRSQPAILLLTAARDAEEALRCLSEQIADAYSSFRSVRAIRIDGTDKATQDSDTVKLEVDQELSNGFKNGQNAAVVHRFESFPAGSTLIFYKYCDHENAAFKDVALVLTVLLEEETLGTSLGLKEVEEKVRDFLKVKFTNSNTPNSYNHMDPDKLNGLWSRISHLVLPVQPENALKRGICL

For the compound `COc1cccc([C@H]2Oc3ccc(OC)cc3C(=NO[C@H](C)c3cn([C@@H]4COC[C@H]4O)nn3)[C@@H]2O)c1`, the composite z-score in [1] is 0.53; in assay [2], -0.393; in assay [3] it was -0.381; in [5], -0.481; in assay [6], -1.14; in assay [7], -0.0724. Also, the composite z-score in assay [8] is -0.525; in [9] it was 0.0385; in [10], 0.0726; in [11] it was -0.632; in assay [13], -0.647; in assay [14], 0.0409. Further, the composite z-score was -0.421 in assay [15]; -0.184 in assay [16]; -0.147 in assay [17]; -0.36 in assay [18]; -0.1 in [19]; 1.7 in [20]. The z-score was -0.992 (inactive) in assay [4] and -0.0869 in assay [12].
`CC(C)CN1CCc2nc(-c3ccccc3)c3c(c2CC1)CO[C@@H](C)C3`: the composite z-score in assay [1] was -0.232; in assay [2], 0.256; in [3], -0.469; in assay [5] it was 0.515; in [6], 0.123; in assay [7], 0.471. In addition, the composite z-score in assay [8] is 0.202; in assay [9] it was 0.718; in assay [10] it was 0.157; in [11], -0.749; in assay [13] it was 0.774; in assay [14] it was -0.268. In addition, the composite z-score in assay [15] was -0.177; in assay [16], 0.027; in assay [17], 0.191; in [18], -0.138; in assay [19] it was 0.12; in [20], 0.405. Further, the z-score is 0.00565 (inactive) in assay [4] and -0.747 in [12].
Take `CC(C)NC(=O)[C@@H]1c2ccccc2C(=O)N(CC23CC4CC(CC(C4)C2)C3)[C@H]1c1ccc(CO)cc1`: the composite z-score in assay [1] was 1.45; in [2] it was 0.171; in assay [3] it was 0.46; in [5] it was 0.596; in assay [6], 1.23; in [7] it was 0.582. Besides, the composite z-score in assay [8] is 1.28; in [9] it was 0.651; in assay [10], 0.43; in assay [11], 1.36; in assay [13] it was 0.606; in assay [14], 0.324. In addition, the composite z-score in assay [15] was -0.291; in [16], -0.0835; in [17], 0.439; in assay [18], -0.338; in assay [19] it was 0.774; in assay [20] it was 0.812. For the same compound, the z-score in assay [4] was -1.21 (inactive); in assay [12], -1.67.
On to `CCCCC(=C=CC[C@H](O)c1ccccc1OCCO)C[C@H](O)COCc1ccccc1`, for which the composite z-score in assay [1] is 1.45; in [2], -0.001; in [3] it was 0.309; in assay [5], 0.0624; in [6], -0.285; in assay [7] it was -0.792. The composite z-score in assay [8] was -0.349; in assay [9], -0.355; in assay [10], 0.778; in assay [11], -0.156; in [13] it was -0.233; in assay [14] it was 1.22. In addition, the composite z-score in assay [15] is 0.768; in assay [16], -0.124; in assay [17], -0.138; in assay [18], 0; in assay [19], 1.65; in assay [20], 1.04. The z-score in [4] was -0.139 (inactive); in assay [12], -1.92.
As for `O=C1CCCC=C1C(O)CCOCc1ccccc1` (stereo not given), the composite z-score in assay [1] is 0.265; in assay [2] it was -0.229; in [3], -0.513; in assay [5], 0.154; in assay [6], -0.391; in assay [7], 0.255. Also, the composite z-score in assay [8] is -0.0207; in assay [9], 0.428; in [10] it was 0.13; in assay [11], -0.649; in [13], 0.408; in assay [14] it was -0.314. The composite z-score in assay [15] was -0.605; in assay [16], -0.0735; in [17], -0.209; in assay [18] it was -0.0236; in assay [19], 0.266; in [20] it was 0.129. The values for the z-score in [4] and in [12] were 0.322 (inactive) and 0.939, respectively.
`O=C(NN=C1C[C@@H](O)[C@@H](O)[C@@H]2[C@@H]3C(=O)N(c4cccc(Oc5ccccc5)c4)C(=O)[C@@H]3CC[C@@H]12)OCc1ccccc1`: the composite z-score was 0.0165 in [1]; 0.182 in [2]; 0.548 in assay [3]; 0.353 in assay [5]; -0.54 in assay [6]; 0.152 in assay [7]. Moreover, the composite z-score is -0.112 in [8]; 0.155 in assay [9]; 0.229 in assay [10]; 0.69 in assay [11]; 0.127 in assay [13]; 0.131 in assay [14]. Moreover, the composite z-score in assay [15] is 0.0109; in assay [16] it was -0.145; in assay [17], -0.206; in [18], 0.0658; in [19], 0.184; in assay [20], 0.837. Moreover, the z-score is 0.538 (inactive) in assay [4] and -0.983 in [12].
